This is a sample that favours compounds with a hit; in the whole collection about 8.3% have one here.
Giardia FBPA inh = inhibitors of Giardia lamblia fructose-1,6-bisphosphate aldolase; 0.71% of 290,000 active; A8B2U2; AID 2451; Potency, µM (top dose mostly 59.6 µM), most hits filed as inhibitors; purified Giardia FBPA; note: nearly all actives have a fitted effect of over 55% in size
Target sequence (A8B2U2 whole entry, looked up): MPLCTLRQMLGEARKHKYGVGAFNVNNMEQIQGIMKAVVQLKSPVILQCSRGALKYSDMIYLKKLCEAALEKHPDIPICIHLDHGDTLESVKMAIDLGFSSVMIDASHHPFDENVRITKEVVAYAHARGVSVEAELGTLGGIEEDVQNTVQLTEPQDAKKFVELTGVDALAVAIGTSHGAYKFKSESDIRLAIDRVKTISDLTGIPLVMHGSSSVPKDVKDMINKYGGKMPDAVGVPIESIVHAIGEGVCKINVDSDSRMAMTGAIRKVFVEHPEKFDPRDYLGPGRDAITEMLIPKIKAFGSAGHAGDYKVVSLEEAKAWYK
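Giardia FBPA (40 nM reagent) was preincubated 10 min at RT with compound (up to 57.5 uM final), then substrate plus GAPDH/TPI/NAD/arsenate coupling system with diaphorase/resazurin was added; resorufin fluorescence (525/598 nm) was read after 20 min.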
HCV inh = blocks hepatitis C virus; Huh7.5.1 HCVcc-Cre infection, luciferase reporter, 44 h; Potency, µM (titrated, usually from 41.8 µM), usual class: inhibitors; 3.4% of 340,000 active; AID 651820
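Seed cells (1,000/well) for 4 h; treat with compound and infect with HCVcc-Cre, moi about 0.5. Incubate 44 h, then detect luciferase activity.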
MARV entry inh = inhibitors of Marburg virus binding or cell entry. Marburg virus pseudotyped entry inhibition, cell reporter. Potency, µM (highest dose often 37.8 µM), actives largely listed as inhibitors. 1.8% of 300,000 active; calls by dose curve; tested in HEK293 cells
Lassa entry inh = inhibitors of Lassa virus binding or cell entry | Lassa virus pseudotype entry inhibition, cell reporter | AID 540256 | Potency, µM (doses to about 37.9 µM), hits mostly inhibitors | 1.2% of 300,000 active; calls by dose curve; tested in HEK293 cells; note: nearly all actives have a fitted effect of over 50% in size
HCMV inh = human cytomegalovirus inhibition; HFF cells, HCMV-luciferase reporter, 72 h; stronger effect = lower value; activity change, negative = inhibition, % at 57.5 µM; 4.5% of 410,000 active; AID 1259415; in the data active = activity change below about -60%; inconclusive = no clear call, values can overlap the other calls; inactive = above about -39%
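Luciferase read-out from HCMV-luciferase-infected HFFs (MOI 1 PFU/cell) 72 h post infection at 37C; compounds added after 16 h cell attachment; activity normalized between buffer-only basal and Salinomycin (10uM) inhibitor controls.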
FMDV antiviral = foot and mouth disease virus antiviral activity; FMDV antiviral cell-based qHTS; 1.2% of 410,000 active; Potency, µM (titrated, usually from 57.9 µM), most hits filed as inhibitors; calls by dose curve; tested in HEK293T cells; note: read-out not given here; nearly all actives have a fitted effect of over 45% in size
Hits are given with their value; i = inactive; ? = inconclusive; nt = not tested or not shown; [ ] = dose if it differs, or a comment. Unless noted, calls come from the whole dose curve; as a rule, active = well fitted curve in the direction sought with a large enough effect; inconclusive = small, poorly fitted or top-dose-only effect, or another doubt; inactive = no such curve, though single readings can be large; an effect the other way counts as inactive or inconclusive.

SMILES	Giardia FBPA inh	HCV inh	MARV entry inh	Lassa entry inh	HCMV inh	FMDV antiviral
Cc1cc2c(C(C)C)c(O)c(O)c(C=O)c2c(O)c1-c1c(C)cc2c(C(C)C)c(O)c(O)c(C=O)c2c1O	?	?	9.96µM	7.05µM	nt	?
CCCCCCCCCCCCCCCC[N+](C)(C)C	i	?	nt	nt	-94	?
Cc1cccc(-n2ncc3c2CCCC3NC(=O)Cc2c(C)noc2C)c1C (centres undefined)	i	8.9µM	nt	nt	?	i
CC(C)(C)C(=O)/C(=C/c1ccc(Cl)cc1)n1cncn1	i	?	nt	nt	-102	16µM
COc1ccc(F)cc1CSc1nnnn1-c1ccc(O)cc1	i	?	?	?	-62	i
CC(=O)N1CC(C)Sc2ccc(S(=O)(=O)NCCc3ccc(C)cc3)cc21 (centres undefined)	nt	11µM	nt	nt	?	i
CC1CCCCN1C(=O)c1cc2nc(-c3ccccc3)cc(-c3ccccc3)n2n1 (centres undefined)	i	11.2µM	?	i	i	i
COC(=O)c1ccc(C(=O)NC2CCCc3c2cnn3-c2ccc(C)c(C)c2)cc1 (centres undefined)	i	13µM	?	?	?	?
COC(=O)CC1Oc2ccccc2-n2cc(-c3ccc(Cl)cc3)nc21 (centres undefined)	nt	nt	i	i	i	i
COC(=O)N1C(c2ccccc2)=Cc2ccccc2C1C1(C(=O)OC)CCCC1=O (centres undefined)	i	nt	i	?	nt	nt
COC(=O)C1=C(C(=O)OC)[C@@H]2N(C)c3ccccc3[C@@]23C[C@@H](CO)N(C(=O)c2cc(C)oc2C)C3=N1	i[12.9 µM]	nt	nt	nt	nt	nt
CC(C)(C)c1ccc(S(=O)(=O)/C=C/C#N)cc1	i	nt	2.5µM	3.7µM	nt	nt
CCn1c2ccccc2c2cc(NC(=O)CCCN3C(=O)CCC3=O)ccc21	i	3.5µM	i	i	i	i
COc1ccccc1N1CCN(C(=O)c2cc3c(=O)oc4ccccc4c3s2)CC1	nt	nt	i	i	i	i
FC(F)(F)c1ccc(-c2nc(-c3ccccc3)oc2NCc2ccccc2)cc1	nt	nt	i	i	nt	nt
CCCC(=O)Nc1nc2ccc(OC)cc2s1	i	?	nt	nt	i	i
CCn1c2ccccc2c2cc(NC(=O)c3cc(OC)cc(OC)c3)ccc21	i	?	?	?	-92	i
Cc1ccc(-n2nnnc2SCC(=O)Nc2ccccc2N2CCCCC2)cc1C	i	10µM	13µM	?	i	i
O=S(=O)(c1ccc(SCc2ccccc2)nc1)N1CCCC1	nt	?	nt	nt	i	i
CCCCN1C(=O)Cc2c1nc(N)c1c(N)nc(N(CCC)CCC)c(C#N)c21	?	3.98µM	i	i	i	i
O=C(O)[C@@H]1C[C@H]1[C@@H](NP(=O)(c1ccccc1)c1ccccc1)c1ccccc1	i	i[8.37 µM]	i	i	-99.4	i
CCOC(=O)c1sc(NC(=O)CSc2ncccn2)nc1C	nt	15.8µM	?	?	i	i
N=C(N)SCc1cn(-c2ccccc2)nc1-c1ccc(Br)cc1	i	?	?	?	-87	20µM
CN1CCC(c2c[nH]c3ccccc23)C1 (centres undefined)	i	i	nt	nt	i	i
COc1cccc(CNC(=O)c2cnn(-c3ncc4c(n3)-c3ccccc3CCC4)c2C)c1OC	nt	nt	nt	nt	nt	i
SMILES	Giardia FBPA inh	HCV inh	MARV entry inh	Lassa entry inh	HCMV inh	FMDV antiviral
N#Cc1cc(NC(=O)c2ccc(Cl)cc2)ccc1Sc1ccccc1	nt	nt	nt	nt	-82.9	i
COC(=O)C1=C(C(=O)OC)[C@@H]2N(C)c3ccccc3[C@@]23C[C@@H](C(=O)OC)N(S(=O)(=O)c2ccc([N+](=O)[O-])cc2)C3=N1	i[12.9 µM]	nt	nt	nt	nt	nt
Clc1cccc(CNc2nnnn2-c2ccccc2)c1	i	?	?	i	-84	i
CS(=O)(=O)c1ccccc1C(=O)Nc1ccccc1Cc1ccccc1	i	?	i	?	i	i
N#CC1=C(N)NC(SCc2ccc(F)cc2)=C(C#N)C12CCCCC2	i	?	7.9µM	?	i	i
O=c1c(-c2ccco2)nc2ccccc2n1/C=C(/c1ccc(C(F)(F)F)cc1)n1c(=O)[nH]c2ccccc21	nt	nt	nt	nt	i	nt
CCC(=O)Nc1cccc(-n2nnnc2SCC(=O)c2ccc(C)c(C)c2)c1	i	11µM	?	?	i	?
COC(=O)c1cc(OC)c(=O)c2c(OC)c(OC)ccc2c1	i	nt	nt	nt	nt	?
COc1cc(NC(=O)Nc2cccc(-c3noc(C)n3)c2)cc(OC)c1OC	nt	nt	nt	i	-77	?
NS(=O)(=O)c1ccc(NC(=O)c2ccc(S(=O)(=O)N3CCc4ccccc43)cc2)cc1	i	?	nt	nt	i	i
CC(C)NC(=O)c1cnc(N2CCN(Cc3cccc(F)c3)C2=O)s1	nt	nt	nt	nt	i	nt
COc1cc(C(=O)OCc2cc(=O)oc3c(C)c(C)ccc23)ccc1OC(F)F	i	i	i	?	-64.9	i
Cc1oc(-c2ccccc2NC(=O)C2CCC2)nc1CNC(=O)c1ccccn1	nt	nt	nt	nt	nt	i
COc1cc(NC(=O)c2ccc(-c3cccc(F)c3)o2)ccc1NC(=O)c1ccccc1Cl	nt	7.08µM	nt	nt	i	?
CCOC(=O)c1c(C)n(C)c2ccc(OCC(O)CNCCc3ccccc3)cc12 (centres undefined)	i	12.6µM	nt	nt	i	i
CSc1ccc(NC(=O)N2CC=C(n3c(=O)[nH]c4ccccc43)CC2)cc1	i	10µM	?	?	i	?
COc1ccc(CCNC(=O)c2nn(-c3ccc(C)cc3)c(=O)c3c2c2ccccc2n3C)cc1OC	nt	nt	?	i	i	i
Oc1ccc2c3c1OC1c4[nH]c5ccccc5c4C[C@@]4(O)C(C2)N(CC2CC2)CC[C@]314 (some centres undefined)	nt	?	nt	nt	i	i
CCOc1ccccc1N(CC(=O)Nc1cccc(OC)c1)S(=O)(=O)c1ccccc1	i	i	?	?	-106.9	i
O=c1[nH]c(=S)[nH]c(O)c1N=Nc1ccc2c(c1)OCCO2	i	i	11.2µM	?	?	i
Oc1ccc2c3c1O[C@H]1c4oc5ccccc5c4C[C@@]4(O)C(C2)N(CC2CC2)CCC314 (some centres undefined)	i	nt	10µM	nt	nt	nt
Cc1ccc(C)c(CSC2=NC(C)(C)Nc3ccccc32)c1	nt	nt	nt	?	?	i
CN1CC(c2ccc(Cl)c(Cl)c2)[C@@]2(COc3ccccc3C2=O)[C@@]12C(=O)Nc1ccccc12 (some centres undefined)	i	11µM	?	?	i	i
O=c1oc2ccccc2c2c1C1O[C@](c3ccsc3)(Cc3ccccc31)O2	i[12.9 µM]	nt	nt	nt	nt	nt
CCc1ccc(-n2c(C)nc3cc(C(=O)NCCc4ccccc4)ccc32)cc1	nt	nt	nt	?	i	i
COc1c(C2=CC(=O)N(C)C2=O)c2c(n1C)C(=O)c1ccccc1C2=O	?	nt	nt	nt	nt	i
O=C(NCc1ccccn1)[C@@H]1C[C@H]1[C@@H](NP(=O)(c1ccccc1)c1ccccc1)c1ccccc1	i	i	i	6.51µM	i	i
NC(=O)CC(NC(=O)Cc1ccc(Br)cc1)c1ccc(N2CCN(c3ccccc3)CC2)c([N+](=O)[O-])c1 (centres undefined)	i	?	nt	nt	-61.5	?
COc1ccc(-c2nc3sc(CCNC(=O)c4cc(OC)c(OC)c(OC)c4)c(C)n3n2)cc1	nt	nt	nt	i	i	i

Screens as filed in PubChem BioAssay.
